This is an account of results in PubChem BioAssay (NCI).

This is part of a sample that, as a whole, favours compounds with a hit. Of some 79,000 tested, about 15% had one in any assay. Activity calls are given as the source filed them. Rule as the data show it: active = growth inhibition above about 70%; inactive = the rest.

The first assay in a line: NCI Yeast Anticancer Drug Screen. Data for the bub3 strain (AID 167). The settings on record: S. cerevisiae bub3 mutant strain, at 50.0 µM, stronger effect = higher value. The gist of the method: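 Growth of a checkpoint-deficient yeast mutant is measured after compound exposure. Values represent inhibition relative to vehicle.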
With `CCCCCCCCCCCc1cc(=O)c2c(O)cccc2o1`, the growth inhibition is 4% (inactive).
On to `CCCCNS(=O)(=O)c1cc(C(=O)O)cc(C(=O)O)c1`, for which the growth inhibition is 2.75% (inactive).
As for `C=C1CC2(CCC3C4CC=C5CC(O)CCC5(C)C4CCC32C)OC1=O` (stereo not drawn), the growth inhibition was 8.15% (inactive).
As to `CCC(c1ccccc1)c1cc(C(C)(C)C)cc(C(C)(C)C)c1O` (stereo not drawn), the growth inhibition was 25.4% (inactive).
In the case of `O=C1CCC2(O1)c1ccc(O)cc1Oc1cc(O)ccc12`, the growth inhibition is 7.6% (inactive).
The same measure, in the same setting: as for `C=Nc1ccc(C)cc1`, the figure is -2.7% (inactive); as for `O=[N+]([O-])c1cc(Br)ccc1N1CCCC1`, -2.3% (inactive); as for `ClNc1nc(NCl)nc(NCl)n1`, -9.8% (inactive).
As to `CCCCCCCCCCCCCCCCc1c(C)nc(N(C)C)oc1=O`, the growth inhibition was 21.1% (inactive).
In the case of `CN(C)CCNc1cccc2oc3ccc(O)cc3c(=O)c12`, the growth inhibition was -4.95% (inactive).
For `CCOC(=O)c1c[nH]c2ccc3c(nc(C)n3C)c2c1=O`, the growth inhibition is -21.4% (inactive).
For `O=S(=O)(O)SCC1=NCCN1`, the growth inhibition was 11.2% (inactive).
Turning to `NC(=O)C1CCCN(C2OC(COP(=O)(O)OP(=O)(O)OCC3OC(n4cnc5c(N)ncnc54)C(OP(=O)(O)O)C3O)C(O)C2O)C1` (stereo not drawn), the growth inhibition was 16.3% (inactive).
Consider `COC(=O)c1cccn1C(=O)c1ccc(C)c(OCc2ccccc2)c1[N+](=O)[O-]`, for which the growth inhibition was 18.5% (inactive).
On to `CCCCSC(CC(O)C(O)COC(=O)c1ccc([N+](=O)[O-])cc1)SCCCC` (stereo not drawn), for which the growth inhibition is -4.85% (inactive).
For `CCOC(=O)N1CN(C(=O)OCC)CN(C(=O)OCC)C1`, the growth inhibition was 29.4% (inactive).
Take `CC(=O)OCC(OC(C)=O)C(OC(C)=O)C(OC(C)=O)C(O)CO` (stereo not drawn): the growth inhibition is 24.6% (inactive).
Regarding `COc1cc([C@@H]2c3cc4c(cc3[C@H](OC(=O)CCCC(=O)O)[C@H]3COC(=O)[C@H]23)OCO4)cc(OC)c1OC`, the growth inhibition is 10.9% (inactive).
Consider `O=C1c2ccccc2-c2ccc(-c3ccc4c5c(cccc35)C(=O)c3ccccc3-4)c3cccc1c23`, for which the growth inhibition is -31.3% (inactive).
Turning to `OCCn1nnc2ccccc21`, the growth inhibition is 1.7% (inactive).
In the case of `O=C(O)c1cc(=O)[nH]c2ccccc12`, the growth inhibition is 1.7% (inactive).
Turning to `CCN(CC)CCOCC(=O)Nc1ccccc1C`, the growth inhibition was 22.8% (inactive).
With `O=C(O)Cc1ccccc1C(=O)O`, the growth inhibition was -19% (inactive).

A short description of another assay: NCI Yeast Anticancer Drug Screen. Data for the mlh1 rad18 strain (AID 175). As to conditions: S. cerevisiae mlh1 rad18 strain growth inhibition; at 50.0 µM; stronger effect = higher value. The method, boiled down:
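Inhibition values reflect reduced growth of mutant yeast versus vehicle-treated controls following compound exposure; the mutations affect DNA damage repair.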
With `Nc1ncc2[nH]c(I)nc2n1`, the growth inhibition was 26.4% (inactive).
The same measure, in the same setting: as for `CCC1(c2ccccc2)CCCC/C1=N/NC(N)=O` (stereo not drawn), the figure is -8.7% (inactive); as for `CC(=N/NC(=S)NCCN1CCCC1)/C(C)=N\NC(=S)NCCN1CCCC1`, 35.1% (inactive); as for `O=C(NN1C(=O)c2cccc3cccc(c23)C1=O)NN1C(=O)c2cccc3cccc(c23)C1=O`, 99% (active).
Take `Cc1c(COC(=O)NC(C)C)c(COC(=O)NC(C)C)c2n1CS(=O)(=O)C2`: the growth inhibition is 6.35% (inactive).
Same read-out and setting: next, `CC1(C(=O)O)CCCC2(C)c3ccc(O)cc3CCC12` (stereo not drawn): 45% (inactive); `C1CCc2[nH]nc(-c3n[nH]c4c3CCCCC4)c2CC1`: 18.5% (inactive); `CN(C)CCN1C(=O)c2c(c3cccn3c3c2cnn3-c2ccccc2)C1=O`: 32.6% (inactive).
Still for that read-out and setting: as for `O=[N+]([O-])c1ccc(S(=O)(=O)Nc2ccccc2-c2ccccc2)cc1`, the figure is 98.7% (active).
Still for that read-out and setting: next, `N#CC1=CCc2ccccc2N1C(=O)Oc1ccccc1`: 47.2% (inactive).
For the compound `O=C(NNc1nc(N2CCOCC2)nc(N2CCOCC2)n1)c1ccccc1`, the growth inhibition was -4.3% (inactive).
On to `CC(=O)OCc1ccc(C)cc1`, for which the growth inhibition is 0.3% (inactive).
Turning to `Cn1cnc([N+](=O)[O-])c1Sc1ccncc1S(N)(=O)=O`, the growth inhibition was -9.15% (inactive).
On to `CCN(CC)CCCNC(Cc1ccccc1)c1ccc(OC)cc1` (stereo not drawn), for which the growth inhibition was -19.8% (inactive).
Turning to `C=C1CCc2ccccc2C1=O`, the growth inhibition was 13.6% (inactive).
As to `O=S(Nc1ccc(Cl)cc1)c1ccccc1` (stereo not drawn), the growth inhibition was 2.3% (inactive).
Take `O=C1C(O)=C(Cl)C(=O)C(OC2=C(Cl)C(=O)C(OC3=C(Cl)C(=O)C(OC4=C(Cl)C(=O)C(Cl)=C(Cl)C4=O)=C(Cl)C3=O)=C(Cl)C2=O)=C1Cl`: the growth inhibition is 22.3% (inactive).
Turning to `CCCCCCCCCCCc1cc(=O)c2c(O)cccc2o1`, the growth inhibition is -14.4% (inactive).
As for `CCCCNS(=O)(=O)c1cc(C(=O)O)cc(C(=O)O)c1`, the growth inhibition is -1.7% (inactive).
As for `C=C1CC2(CCC3C4CC=C5CC(O)CCC5(C)C4CCC32C)OC1=O` (stereo not drawn), the growth inhibition was 15.2% (inactive).
`CCC(c1ccccc1)c1cc(C(C)(C)C)cc(C(C)(C)C)c1O` (stereo not drawn): the growth inhibition was 0.95% (inactive).
On the same count and under the same terms, next, `O=C1CCC2(O1)c1ccc(O)cc1Oc1cc(O)ccc12`: -7.3% (inactive); `C=Nc1ccc(C)cc1`: -18.4% (inactive); `O=[N+]([O-])c1cc(Br)ccc1N1CCCC1`: -6.85% (inactive).
Regarding `ClNc1nc(NCl)nc(NCl)n1`, the growth inhibition was -19.1% (inactive).
Consider `CCCCCCCCCCCCCCCCc1c(C)nc(N(C)C)oc1=O`, for which the growth inhibition is 2.25% (inactive).
For the compound `CN(C)CCNc1cccc2oc3ccc(O)cc3c(=O)c12`, the growth inhibition was 7.4% (inactive).
With `CCOC(=O)c1c[nH]c2ccc3c(nc(C)n3C)c2c1=O`, the growth inhibition was -47.5% (inactive).
Turning to `O=S(=O)(O)SCC1=NCCN1`, the growth inhibition is 9.85% (inactive).
Turning to `NC(=O)C1CCCN(C2OC(COP(=O)(O)OP(=O)(O)OCC3OC(n4cnc5c(N)ncnc54)C(OP(=O)(O)O)C3O)C(O)C2O)C1` (stereo not drawn), the growth inhibition is -0.9% (inactive).
`COC(=O)c1cccn1C(=O)c1ccc(C)c(OCc2ccccc2)c1[N+](=O)[O-]`: the growth inhibition is 8.05% (inactive).
For the compound `CCCCSC(CC(O)C(O)COC(=O)c1ccc([N+](=O)[O-])cc1)SCCCC` (stereo not drawn), the growth inhibition was -5.85% (inactive).
On to `CCOC(=O)N1CN(C(=O)OCC)CN(C(=O)OCC)C1`, for which the growth inhibition is -5.45% (inactive).
Regarding `CC(=O)OCC(OC(C)=O)C(OC(C)=O)C(OC(C)=O)C(O)CO` (stereo not drawn), the growth inhibition was -4.45% (inactive).
For the compound `COc1cc([C@@H]2c3cc4c(cc3[C@H](OC(=O)CCCC(=O)O)[C@H]3COC(=O)[C@H]23)OCO4)cc(OC)c1OC`, the growth inhibition is 33.6% (inactive).
Consider `O=C1c2ccccc2-c2ccc(-c3ccc4c5c(cccc35)C(=O)c3ccccc3-4)c3cccc1c23`, for which the growth inhibition is -34.2% (inactive).
As to `OCCn1nnc2ccccc21`, the growth inhibition was -3.7% (inactive).
Consider `O=C(O)c1cc(=O)[nH]c2ccccc12`, for which the growth inhibition is 14.9% (inactive).
On to `CCN(CC)CCOCC(=O)Nc1ccccc1C`, for which the growth inhibition was 26.6% (inactive).
For the compound `O=C(O)Cc1ccccc1C(=O)O`, the growth inhibition was -5% (inactive).
